# Test results from the supplement of paper PMC11732987, “Enantioselective OTUD7B fragment discovery through chemoproteomics screening and high-throughput optimisation” (Communications Chemistry, 2025).
# A number with no mark means an inactive call.
# Tests used:
# Assay in all cases: log2 ratio of Biotin-Ahx-Ub-VS probe labelling (fragment/DMSO); higher = less target engagement (more negative = stronger competition), active = hit call of the paper (q ≤ 0.05, log2 ratio ≤ -1)
# Conditions in all cases: compound concentration: 200 uM; treatment time: 3 h
# OTUD6B = biological target: T1, OTUD6B (UniProt Q8N6M0)
# T1 sequence (whole entry): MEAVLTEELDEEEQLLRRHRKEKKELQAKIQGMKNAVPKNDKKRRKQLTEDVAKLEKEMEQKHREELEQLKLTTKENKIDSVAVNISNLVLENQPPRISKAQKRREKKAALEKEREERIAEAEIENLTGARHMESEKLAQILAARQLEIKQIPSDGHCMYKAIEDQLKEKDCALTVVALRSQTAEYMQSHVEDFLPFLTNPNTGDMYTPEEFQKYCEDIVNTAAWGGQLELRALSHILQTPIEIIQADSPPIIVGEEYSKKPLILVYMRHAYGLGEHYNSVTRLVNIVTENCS
# Method in brief: (§1)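 HEK293T lysate (495 µg per sample, in Tris/CHAPS/IGEPAL buffer with protease inhibitors) was treated in triplicate with fragment at 200 µM or with DMSO for 3 h. It was then treated with Biotin-Ahx-Ub-VS (0.5 µM final) for 1 h. Labelled DUBs were NeutrAvidin-enriched, digested with LysC and trypsin, and run by diaPASEF LC-MS/MS. Spectronaut label-free quantities were global-median-normalised. Values are average log2 ratios fragment/DMSO by unpaired t-test, using proteins with ≥2 unique peptides.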
# OTUD7B = biological target: T2, OTUD7B (UniProt Q6GQQ9)
# T2 sequence (whole entry): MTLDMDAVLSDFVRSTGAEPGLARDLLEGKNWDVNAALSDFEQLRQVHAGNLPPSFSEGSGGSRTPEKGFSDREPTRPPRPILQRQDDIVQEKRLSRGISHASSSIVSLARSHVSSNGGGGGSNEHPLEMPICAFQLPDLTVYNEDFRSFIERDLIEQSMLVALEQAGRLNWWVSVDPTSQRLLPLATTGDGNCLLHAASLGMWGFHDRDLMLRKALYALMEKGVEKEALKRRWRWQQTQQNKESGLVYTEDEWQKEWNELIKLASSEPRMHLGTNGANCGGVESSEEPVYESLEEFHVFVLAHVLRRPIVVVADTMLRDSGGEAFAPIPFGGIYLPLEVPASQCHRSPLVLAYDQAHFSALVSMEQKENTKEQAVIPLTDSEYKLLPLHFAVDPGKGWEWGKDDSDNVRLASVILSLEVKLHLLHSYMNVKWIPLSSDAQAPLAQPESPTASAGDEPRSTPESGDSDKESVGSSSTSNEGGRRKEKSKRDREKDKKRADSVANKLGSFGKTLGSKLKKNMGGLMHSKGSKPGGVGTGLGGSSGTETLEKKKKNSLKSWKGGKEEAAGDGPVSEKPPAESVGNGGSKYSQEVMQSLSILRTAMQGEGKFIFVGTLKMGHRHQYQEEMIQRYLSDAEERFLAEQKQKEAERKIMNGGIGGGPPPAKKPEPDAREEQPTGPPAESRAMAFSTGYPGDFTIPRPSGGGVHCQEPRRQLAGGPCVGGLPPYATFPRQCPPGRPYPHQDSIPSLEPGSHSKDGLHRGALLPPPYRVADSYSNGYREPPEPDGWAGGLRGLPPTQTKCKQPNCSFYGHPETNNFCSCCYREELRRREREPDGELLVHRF
# Method in brief: as §1
# PRPF8 = PRPF8 (UniProt Q6P2Q9)
# Method in brief: as §1
# PSMD7 = biological target: T3, PSMD7 (UniProt P51665)
# T3 sequence (whole entry): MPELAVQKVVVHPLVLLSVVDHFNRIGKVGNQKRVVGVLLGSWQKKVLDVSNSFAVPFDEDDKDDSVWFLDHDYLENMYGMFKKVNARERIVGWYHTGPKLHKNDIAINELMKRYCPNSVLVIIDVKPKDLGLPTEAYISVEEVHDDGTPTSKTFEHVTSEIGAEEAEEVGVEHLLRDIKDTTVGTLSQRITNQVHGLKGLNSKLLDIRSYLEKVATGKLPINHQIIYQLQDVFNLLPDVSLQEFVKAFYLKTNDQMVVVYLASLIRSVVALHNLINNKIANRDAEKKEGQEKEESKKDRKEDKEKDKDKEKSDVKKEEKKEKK
# Method in brief: as §1
# UCHL1 = UCHL1 (UniProt P09936)
# UCHL1, sequence (P09936 whole entry, looked up): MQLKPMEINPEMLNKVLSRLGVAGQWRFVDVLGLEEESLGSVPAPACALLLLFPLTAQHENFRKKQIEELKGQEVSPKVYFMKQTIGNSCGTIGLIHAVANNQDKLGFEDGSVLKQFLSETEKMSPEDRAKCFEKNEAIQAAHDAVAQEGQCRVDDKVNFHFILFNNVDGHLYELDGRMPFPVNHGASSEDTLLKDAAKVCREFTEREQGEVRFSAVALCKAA
# Method in brief: as §1
# UCHL3 = biological target: T4, UCHL3 (UniProt P15374)
# T4 sequence (whole entry): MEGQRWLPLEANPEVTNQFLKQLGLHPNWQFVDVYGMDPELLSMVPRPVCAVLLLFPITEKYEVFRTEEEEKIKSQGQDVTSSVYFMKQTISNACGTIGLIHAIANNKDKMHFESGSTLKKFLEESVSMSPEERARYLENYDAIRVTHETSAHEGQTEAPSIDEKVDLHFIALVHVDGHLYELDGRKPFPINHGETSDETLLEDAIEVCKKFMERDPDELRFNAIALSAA
# Method in brief: as §1
# UCHL5 = biological target: T5, UCHL5 (UniProt Q9Y5K5)
# T5 sequence (whole entry): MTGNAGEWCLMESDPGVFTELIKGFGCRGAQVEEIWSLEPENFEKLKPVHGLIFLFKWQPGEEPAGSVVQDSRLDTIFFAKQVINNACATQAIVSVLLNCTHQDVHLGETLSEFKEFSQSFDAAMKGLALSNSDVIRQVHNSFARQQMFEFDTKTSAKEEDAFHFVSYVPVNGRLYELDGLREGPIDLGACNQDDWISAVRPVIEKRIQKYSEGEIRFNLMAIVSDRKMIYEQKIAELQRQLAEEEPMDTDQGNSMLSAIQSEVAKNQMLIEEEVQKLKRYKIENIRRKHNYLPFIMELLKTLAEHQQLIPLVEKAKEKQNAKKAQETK
# Method in brief: as §1
# USP10 = USP10 (UniProt Q14694)
# USP10, sequence (Q14694 whole entry): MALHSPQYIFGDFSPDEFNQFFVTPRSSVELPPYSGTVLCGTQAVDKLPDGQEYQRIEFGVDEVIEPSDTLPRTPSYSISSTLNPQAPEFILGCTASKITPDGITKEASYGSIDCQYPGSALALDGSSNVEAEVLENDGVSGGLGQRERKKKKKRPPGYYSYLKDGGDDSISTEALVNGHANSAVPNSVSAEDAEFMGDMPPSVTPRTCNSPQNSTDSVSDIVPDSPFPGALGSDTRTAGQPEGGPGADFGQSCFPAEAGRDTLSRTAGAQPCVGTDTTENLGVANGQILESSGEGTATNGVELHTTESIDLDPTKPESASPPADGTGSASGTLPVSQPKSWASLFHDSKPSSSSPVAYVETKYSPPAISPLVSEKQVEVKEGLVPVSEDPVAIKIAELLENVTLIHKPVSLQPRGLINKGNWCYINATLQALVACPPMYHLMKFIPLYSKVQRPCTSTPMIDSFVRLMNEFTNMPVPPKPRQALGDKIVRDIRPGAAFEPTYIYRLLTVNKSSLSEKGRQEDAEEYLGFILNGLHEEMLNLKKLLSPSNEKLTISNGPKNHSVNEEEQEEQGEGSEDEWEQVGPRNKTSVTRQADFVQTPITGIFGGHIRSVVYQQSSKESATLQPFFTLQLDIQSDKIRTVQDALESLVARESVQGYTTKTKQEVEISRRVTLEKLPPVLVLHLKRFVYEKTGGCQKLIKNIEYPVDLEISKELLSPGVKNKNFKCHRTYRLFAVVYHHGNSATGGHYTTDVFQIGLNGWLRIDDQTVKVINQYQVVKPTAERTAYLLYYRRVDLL
# Method in brief: as §1
# USP15 = biological target: T6, USP15 (UniProt Q9Y4E8)
# T6 sequence (whole entry): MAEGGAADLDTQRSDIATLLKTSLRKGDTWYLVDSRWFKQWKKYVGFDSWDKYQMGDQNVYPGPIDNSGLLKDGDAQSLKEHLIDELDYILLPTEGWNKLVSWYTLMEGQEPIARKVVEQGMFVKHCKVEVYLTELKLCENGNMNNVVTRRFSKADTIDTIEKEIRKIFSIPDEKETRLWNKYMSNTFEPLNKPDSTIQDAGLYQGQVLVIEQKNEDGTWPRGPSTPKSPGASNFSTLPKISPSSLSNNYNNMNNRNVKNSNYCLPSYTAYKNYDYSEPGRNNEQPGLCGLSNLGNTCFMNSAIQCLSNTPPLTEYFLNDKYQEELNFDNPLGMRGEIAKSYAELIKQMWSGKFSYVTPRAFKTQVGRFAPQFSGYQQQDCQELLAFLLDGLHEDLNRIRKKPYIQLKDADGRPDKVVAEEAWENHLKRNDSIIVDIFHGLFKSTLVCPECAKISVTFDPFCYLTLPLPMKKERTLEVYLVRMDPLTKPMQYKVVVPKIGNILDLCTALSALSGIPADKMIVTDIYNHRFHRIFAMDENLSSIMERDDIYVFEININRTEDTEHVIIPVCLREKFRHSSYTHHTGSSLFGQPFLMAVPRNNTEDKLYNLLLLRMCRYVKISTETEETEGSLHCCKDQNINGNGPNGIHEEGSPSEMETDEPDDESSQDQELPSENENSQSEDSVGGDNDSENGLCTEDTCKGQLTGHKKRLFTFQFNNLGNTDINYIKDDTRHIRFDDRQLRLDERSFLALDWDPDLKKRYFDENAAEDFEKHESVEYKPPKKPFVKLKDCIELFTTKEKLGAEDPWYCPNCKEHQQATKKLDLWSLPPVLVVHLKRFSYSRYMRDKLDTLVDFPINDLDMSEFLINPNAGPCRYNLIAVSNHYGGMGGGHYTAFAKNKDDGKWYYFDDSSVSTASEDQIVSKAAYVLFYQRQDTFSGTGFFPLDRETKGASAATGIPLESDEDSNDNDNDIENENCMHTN
# Method in brief: as §1
# USP16 = USP16 (UniProt Q9Y5T5)
# USP16, sequence (Q9Y5T5 whole entry, looked up): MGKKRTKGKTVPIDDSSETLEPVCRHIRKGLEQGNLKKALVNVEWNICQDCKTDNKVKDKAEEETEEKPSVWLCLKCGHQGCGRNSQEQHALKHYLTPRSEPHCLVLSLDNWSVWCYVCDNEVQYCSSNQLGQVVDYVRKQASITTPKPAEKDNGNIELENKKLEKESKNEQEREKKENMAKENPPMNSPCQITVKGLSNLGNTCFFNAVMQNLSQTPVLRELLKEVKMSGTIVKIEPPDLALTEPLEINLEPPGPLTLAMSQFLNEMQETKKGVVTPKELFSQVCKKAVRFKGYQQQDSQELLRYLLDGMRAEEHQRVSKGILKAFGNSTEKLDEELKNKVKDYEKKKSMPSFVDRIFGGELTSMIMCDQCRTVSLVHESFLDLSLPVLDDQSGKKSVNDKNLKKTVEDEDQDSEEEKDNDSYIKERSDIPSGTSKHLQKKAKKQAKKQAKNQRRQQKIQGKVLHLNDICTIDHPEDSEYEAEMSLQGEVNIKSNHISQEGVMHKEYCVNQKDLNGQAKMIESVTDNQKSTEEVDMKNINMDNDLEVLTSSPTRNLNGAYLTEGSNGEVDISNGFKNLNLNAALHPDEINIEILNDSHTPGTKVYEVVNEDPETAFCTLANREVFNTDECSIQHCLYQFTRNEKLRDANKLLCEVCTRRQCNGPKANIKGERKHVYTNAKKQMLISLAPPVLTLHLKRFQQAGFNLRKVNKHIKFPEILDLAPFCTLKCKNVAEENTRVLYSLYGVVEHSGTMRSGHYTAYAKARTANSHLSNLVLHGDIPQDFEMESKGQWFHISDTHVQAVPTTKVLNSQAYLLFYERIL
# Method in brief: as §1
structure (smiles),measurement,setting,value
CC(NC(=O)CCl)c1cccc2ccccc12 (stereo not given),log2 ratio of Biotin-Ahx-Ub-VS probe labelling,OTUD6B,-0.00256
same,log2 ratio of Biotin-Ahx-Ub-VS probe labelling,OTUD7B,-1.46 (active)
same,log2 ratio of Biotin-Ahx-Ub-VS probe labelling,PRPF8,-0.109
same,log2 ratio of Biotin-Ahx-Ub-VS probe labelling,PSMD7,0.0463
same,log2 ratio of Biotin-Ahx-Ub-VS probe labelling,UCHL1,-1.35 (active)
same,log2 ratio of Biotin-Ahx-Ub-VS probe labelling,UCHL3,-1.96 (active)
same,log2 ratio of Biotin-Ahx-Ub-VS probe labelling,UCHL5,-0.585
same,log2 ratio of Biotin-Ahx-Ub-VS probe labelling,USP10,-0.00367
same,log2 ratio of Biotin-Ahx-Ub-VS probe labelling,USP15,-0.21
same,log2 ratio of Biotin-Ahx-Ub-VS probe labelling,USP16,0.303
